Measured values published in PubChem BioAssay (NCI).
This is part of a sample that, as a whole, favours compounds with a hit. Of some 83,000 tested, about 20% had one in any assay.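 For each line, cells grew in 96-well plates with the test compound present at a single concentration for 48 hours.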 A number with no mark means an inactive call. Activity calls are given as the source filed them. How the source made its calls: active means growth percent below 10; inactive means the rest.

Legend:
Test in all cases: NCI-60 one-dose screen, 48 h (100 = growth as untreated, 0 = no growth, -100 = all killed)
Settings in all cases: 10 µM unless noted
NCI-H23 lung = test system: NCI-H23 lung
NCI-H226 lung = test system: NCI-H226 lung
NCI-H322M lung = test system: NCI-H322M lung
HOP-62 NSCLC = test system: HOP-62 NSCLC
NCI-H460 lung = test system: NCI-H460 lung
HOP-92 NSCLC = test system: HOP-92 NSCLC
NCI-H522 lung = test system: NCI-H522 lung
A549/ATCC NSCLC = test system: A549/ATCC NSCLC
786-0 renal = test system: 786-0 renal
COLO 205 colon = test system: COLO 205 colon

`COc1ccc(N2CCN(C(=O)c3sc4nc(C)c(Br)c(C)c4c3N)CC2)cc1` showed a growth (NCI-H23 lung) of 99.4%, a growth (NCI-H226 lung) of 74.2% and a growth (NCI-H322M lung) of 88%. The growth (HOP-62 NSCLC) was 80%, the growth (NCI-H460 lung) was 105% and the growth (HOP-92 NSCLC) was 88.9%. For the same compound, the growth (NCI-H522 lung) was 89.2%, the growth (A549/ATCC NSCLC) was 91.1% and the growth (786-0 renal) was 99.7%. It also gave a growth (COLO 205 colon) of 107%.
Compound `COc1ccc(/C=C/c2ccc3ccccc3n2)c(OC)c1` has a growth (NCI-H23 lung) of 74.3%, a growth (NCI-H226 lung) of 86.1% and a growth (NCI-H322M lung) of 75.4%. For the same compound, the growth (HOP-62 NSCLC) was 74.4%, the growth (NCI-H460 lung) was 75.5% and the growth (HOP-92 NSCLC) was 46.8%. For the same compound, the growth (NCI-H522 lung) was 72.5%, the growth (A549/ATCC NSCLC) was 79.6% and the growth (786-0 renal) was 96.1%. The growth (COLO 205 colon) was 85.9%.
For `CN(CCCNC(=O)Cc1ccc2ccc3cccc4ccc1c2c34)CCCNc1cc(-c2ccc3ccccc3c2)nc2ccccc12`, the growth (NCI-H23 lung) was -82.1% (active), the growth (NCI-H226 lung) was -39.5% (active) and the growth (NCI-H322M lung) was -83.2% (active). For the same compound, the growth (HOP-62 NSCLC) was -85.9% (active), the growth (NCI-H460 lung) was -73.9% (active) and the growth (HOP-92 NSCLC) was -88.8% (active). The growth (NCI-H522 lung) was -42.9% (active), the growth (A549/ATCC NSCLC) was 1.17% (active) and the growth (786-0 renal) was -80.2% (active). For the same compound, the growth (COLO 205 colon) was -77.3% (active).
In the case of `CCNc1nc(O)c(/C=C2\C=Nc3ncccc32)s1`, the growth (NCI-H23 lung) is reported as -7.87% (active), the growth (NCI-H226 lung) is reported as 10.8% and the growth (NCI-H322M lung) is reported as 5.83% (active). The growth (HOP-62 NSCLC) was -26.5% (active), the growth (NCI-H460 lung) was 2.41% (active) and the growth (HOP-92 NSCLC) was 4.42% (active). The growth (NCI-H522 lung) was -28.6% (active), the growth (A549/ATCC NSCLC) was 11.1% and the growth (786-0 renal) was 3.02% (active). The growth (COLO 205 colon) was -33.3% (active).
With `COc1ccc(C2=CN3CC=CC3CC2=O)cc1` (stereo not given) the growth (NCI-H23 lung) was 97.8%, the growth (NCI-H226 lung) was 98% and the growth (NCI-H322M lung) was 108%. The growth (HOP-62 NSCLC) was 91.1%, the growth (NCI-H460 lung) was 106% and the growth (HOP-92 NSCLC) was 107%. It also gave a growth (NCI-H522 lung) of 85.2%, a growth (A549/ATCC NSCLC) of 87.4% and a growth (786-0 renal) of 88.8%. For the same compound, the growth (COLO 205 colon) was 102%.
`COc1ccc(-c2nc(-c3cn(C)c4ncccc34)cs2)cc1` was tested, and the growth (NCI-H23 lung) was 11.1% [100 µM], the growth (NCI-H226 lung) was 2.9% [100 µM] (active) and the growth (NCI-H322M lung) was 1.44% [100 µM] (active). For the same compound, the growth (HOP-62 NSCLC) was -49.5% [100 µM] (active), the growth (NCI-H460 lung) was -43% [100 µM] (active) and the growth (HOP-92 NSCLC) was -40.4% [100 µM] (active). The growth (NCI-H522 lung) was 20.1% [100 µM], the growth (A549/ATCC NSCLC) was 12.4% [100 µM] and the growth (786-0 renal) was -30.9% [100 µM] (active). For the same compound, the growth (COLO 205 colon) was -49.8% [100 µM] (active).
For `O=C1NC(=O)/C(=C/c2c(-c3ccccc3)nc3sc(COc4ccccc4)nn23)S1`, the growth (NCI-H23 lung) was 86%, the growth (NCI-H226 lung) was 93.5% and the growth (NCI-H322M lung) was 96%. It also gave a growth (HOP-62 NSCLC) of 102%, a growth (NCI-H460 lung) of 102% and a growth (HOP-92 NSCLC) of 66.4%. For the same compound, the growth (NCI-H522 lung) was 83.6%, the growth (A549/ATCC NSCLC) was 96.6% and the growth (786-0 renal) was 81.6%. For the same compound, the growth (COLO 205 colon) was 132%.
`COc1ccc(/C=C/C(=O)c2ccc(NC(=O)CSc3nc4c([nH]3)c(=O)n(C)c(=O)n4C)cc2)cc1OC` showed a growth (NCI-H23 lung) of 93%, a growth (NCI-H226 lung) of 81.1% and a growth (NCI-H322M lung) of 81%. The growth (HOP-62 NSCLC) was 89.5%, the growth (NCI-H460 lung) was 94.6% and the growth (HOP-92 NSCLC) was 73.2%. The growth (NCI-H522 lung) was 96.8%, the growth (A549/ATCC NSCLC) was 87.7% and the growth (786-0 renal) was 82.3%. The growth (COLO 205 colon) was 117%.
In the case of `CCCCCN(CCCCC)CC(O)c1cc(C)c2ccc3cc(C(C)C)ccc3c2c1` (stereo not given), the growth (NCI-H23 lung) is reported as -52.1% (active), the growth (NCI-H226 lung) is reported as 78.9% and the growth (NCI-H322M lung) is reported as 76.7%. For the same compound, the growth (HOP-62 NSCLC) was 20%, the growth (NCI-H460 lung) was 6.03% (active) and the growth (HOP-92 NSCLC) was -43.6% (active). For the same compound, the growth (NCI-H522 lung) was -62.4% (active), the growth (A549/ATCC NSCLC) was 3.86% (active) and the growth (786-0 renal) was -80.5% (active). For the same compound, the growth (COLO 205 colon) was -14.9% (active).
`Cc1cn(-c2cc(NC(=O)c3cncc(C#Cc4c(N)ncc5ccc(F)cc45)c3)cc(C(F)(F)F)c2)cn1` was tested, and the growth (NCI-H23 lung) was 25%, the growth (NCI-H226 lung) was 36.2% and the growth (NCI-H322M lung) was 65.7%. For the same compound, the growth (HOP-62 NSCLC) was 67.3%, the growth (NCI-H460 lung) was 49.2% and the growth (HOP-92 NSCLC) was -8.98% (active). The growth (NCI-H522 lung) was 58.1%, the growth (A549/ATCC NSCLC) was 61.3% and the growth (786-0 renal) was 77.1%. It also gave a growth (COLO 205 colon) of 11.6%.
In the case of `CN1CCN(Cc2ccc(NC(=O)c3cncc(C#Cc4cnc(N)c5ccc(F)cc45)c3)cc2C(F)(F)F)CC1`, the growth (NCI-H23 lung) is reported as 30.1%, the growth (NCI-H226 lung) is reported as 28.2% and the growth (NCI-H322M lung) is reported as 23.5%. For the same compound, the growth (HOP-62 NSCLC) was 7.94% (active), the growth (NCI-H460 lung) was -15.9% (active) and the growth (HOP-92 NSCLC) was -6.92% (active). The growth (NCI-H522 lung) was -81.1% (active), the growth (A549/ATCC NSCLC) was 24.4% and the growth (786-0 renal) was -76.8% (active). For the same compound, the growth (COLO 205 colon) was -25.7% (active).
For `Fc1cc(Nc2ccc3c(OCCCN4CCOCC4)cccc3n2)ccc1Cl`, the growth (NCI-H23 lung) was 61.1%, the growth (NCI-H226 lung) was 68.8% and the growth (NCI-H322M lung) was 45.3%. For the same compound, the growth (HOP-62 NSCLC) was 39.2%, the growth (NCI-H460 lung) was 21.1% and the growth (HOP-92 NSCLC) was 27.3%. For the same compound, the growth (NCI-H522 lung) was -15.5% (active), the growth (A549/ATCC NSCLC) was 25.7% and the growth (786-0 renal) was 1.04% (active). For the same compound, the growth (COLO 205 colon) was -50.2% (active).
With `C=C(c1ccc(OC)c(/C=C/C(=O)c2ccc3c(c2)OCO3)c1)c1cc(OC)c(OC)c(OC)c1` the growth (NCI-H23 lung) was 15.9%, the growth (NCI-H226 lung) was -40.4% (active) and the growth (NCI-H322M lung) was 35.1%. For the same compound, the growth (HOP-62 NSCLC) was 36%, the growth (NCI-H460 lung) was 0.841% (active) and the growth (HOP-92 NSCLC) was 12.7%. The growth (NCI-H522 lung) was 5.55% (active), the growth (A549/ATCC NSCLC) was 27.3% and the growth (786-0 renal) was 12.6%. The growth (COLO 205 colon) was 5.33% (active).
Compound `C/C(=N\O)[C@@H]1CC[C@]2(CO)CC[C@]3(C)[C@H](CC[C@@H]4[C@@]5(C)CCCNC(C)(C)[C@@H]5CC[C@]43C)[C@@H]12` has a growth (NCI-H23 lung) of 89.6%, a growth (NCI-H226 lung) of 92.6% and a growth (NCI-H322M lung) of 94.2%. For the same compound, the growth (HOP-62 NSCLC) was 90%, the growth (NCI-H460 lung) was 72.6% and the growth (HOP-92 NSCLC) was 65.6%. The growth (NCI-H522 lung) was 90%, the growth (A549/ATCC NSCLC) was 76.6% and the growth (786-0 renal) was 92.3%. It also gave a growth (COLO 205 colon) of 81%.
`COc1ccc2c(c1)CCc1[nH]nc(-c3cc(OC)c(OC)c(OC)c3)c1-2` showed a growth (NCI-H23 lung) of 12.7%, a growth (NCI-H226 lung) of 41% and a growth (NCI-H322M lung) of 47%. For the same compound, the growth (HOP-62 NSCLC) was 12.9%, the growth (NCI-H460 lung) was 3.92% (active) and the growth (HOP-92 NSCLC) was 32.8%. The growth (NCI-H522 lung) was -22.3% (active), the growth (A549/ATCC NSCLC) was 5.04% (active) and the growth (786-0 renal) was 3.88% (active). The growth (COLO 205 colon) was -64.6% (active).
`NS(=O)(=O)c1ccc(C(=O)NN2C(=O)c3c(Br)c(Br)c(Br)c(Br)c3C2=O)cc1` showed a growth (NCI-H23 lung) of 104%, a growth (NCI-H226 lung) of 102% and a growth (NCI-H322M lung) of 111%. The growth (HOP-62 NSCLC) was 105%, the growth (NCI-H460 lung) was 110% and the growth (HOP-92 NSCLC) was 99.4%. It also gave a growth (NCI-H522 lung) of 94.3%, a growth (A549/ATCC NSCLC) of 102% and a growth (786-0 renal) of 103%. It also gave a growth (COLO 205 colon) of 112%.
Compound `CC1(C)CC[C@]23CC[C@]4(C)[C@H](CC[C@@H]5[C@@]6(C)C/C(=C/c7ccncc7)C(=O)C(C)(C)[C@@H]6CC[C@]54C)[C@H]2[C@H]1OC3` has a growth (NCI-H23 lung) of 91.8%, a growth (NCI-H226 lung) of 90.9% and a growth (NCI-H322M lung) of 90.9%. For the same compound, the growth (HOP-62 NSCLC) was 91%, the growth (NCI-H460 lung) was 75.8% and the growth (HOP-92 NSCLC) was 72.4%. For the same compound, the growth (NCI-H522 lung) was 76.4%, the growth (A549/ATCC NSCLC) was 76.5% and the growth (786-0 renal) was 88.5%. It also gave a growth (COLO 205 colon) of 68.5%.
With `Nc1[nH]n2cc(-c3ccc(F)cc3)nc2c1N=Nc1ccc(S(N)(=O)=O)cc1` the growth (NCI-H23 lung) was 80.9%, the growth (NCI-H226 lung) was 88.4% and the growth (NCI-H322M lung) was 41.9%. The growth (HOP-62 NSCLC) was 90.7%, the growth (NCI-H460 lung) was 58.8% and the growth (HOP-92 NSCLC) was 74.9%. It also gave a growth (NCI-H522 lung) of 55.3%, a growth (A549/ATCC NSCLC) of 84.6% and a growth (786-0 renal) of 68.1%. The growth (COLO 205 colon) was 95.1%.
